Paper PMC7862700, “An all-to-all approach to the identification of sequence-specific readers for epigenetic DNA modifications on cytosine”

What was measured:
Assay in all cases: DAPPL (digital affinity profiling via proximity ligation, sequencing); 10 mM Tris-HCl pH 7.5, 50 mM NaCl, 1 mM DTT, 4% glycerol, room temperature, 30 min; GST-TFs on glutathione beads, 16-mer random dsDNA library, 0.1% formaldehyde crosslink after washing; high values mean tight binding
Settings in all cases: protein: recombinant; tags: N-terminal GST; dsDNA, one strand shown
FLI1 = molecular target: T1, FLI1 (Homo sapiens, UniProt Q01543 1-452)
T1 sequence: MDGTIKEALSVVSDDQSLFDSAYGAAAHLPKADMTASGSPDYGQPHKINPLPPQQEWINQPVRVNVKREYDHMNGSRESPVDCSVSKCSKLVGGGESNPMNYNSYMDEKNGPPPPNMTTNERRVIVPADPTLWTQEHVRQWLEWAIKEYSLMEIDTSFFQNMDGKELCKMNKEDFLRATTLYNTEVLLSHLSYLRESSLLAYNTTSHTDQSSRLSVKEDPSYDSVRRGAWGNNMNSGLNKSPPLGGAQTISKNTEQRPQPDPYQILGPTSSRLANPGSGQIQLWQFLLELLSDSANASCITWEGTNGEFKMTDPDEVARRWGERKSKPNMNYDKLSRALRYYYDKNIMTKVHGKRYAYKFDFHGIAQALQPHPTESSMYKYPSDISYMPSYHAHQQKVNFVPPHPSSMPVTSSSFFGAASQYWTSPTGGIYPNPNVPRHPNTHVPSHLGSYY
Method in brief: (§1)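 Human transcription factors were made in yeast as GST fusions, captured on glutathione beads and barcoded with DNA. With a tag-only sample included, the pool was incubated with 200 nmole of a random double-stranded 16-mer DNA library in Tris/NaCl/DTT/glycerol buffer at room temperature for 30 min, then crosslinked with 0.1% formaldehyde after washing, ligated by proximity, amplified and sequenced. For binding signal, each hexamer's read frequency for a factor is divided by its frequency for the tag-only sample.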

ELK1 = molecular target: T2, ELK1 (Homo sapiens, UniProt P19419 1-428)
T2 sequence: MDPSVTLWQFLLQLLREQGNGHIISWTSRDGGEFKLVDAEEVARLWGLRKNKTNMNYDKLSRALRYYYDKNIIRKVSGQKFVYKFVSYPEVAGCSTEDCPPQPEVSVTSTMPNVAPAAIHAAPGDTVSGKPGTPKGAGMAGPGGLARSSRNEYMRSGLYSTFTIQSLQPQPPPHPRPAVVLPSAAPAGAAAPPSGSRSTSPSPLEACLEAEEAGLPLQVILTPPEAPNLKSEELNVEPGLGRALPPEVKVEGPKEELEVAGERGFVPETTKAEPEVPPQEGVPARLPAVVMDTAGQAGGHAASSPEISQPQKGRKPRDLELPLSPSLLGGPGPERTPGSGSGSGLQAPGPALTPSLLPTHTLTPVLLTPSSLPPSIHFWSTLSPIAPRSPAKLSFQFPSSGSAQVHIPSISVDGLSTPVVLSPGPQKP
Method in brief: as §1

GABPA = molecular target: T3, GABPA (Homo sapiens, UniProt Q06546 1-454)
T3 sequence: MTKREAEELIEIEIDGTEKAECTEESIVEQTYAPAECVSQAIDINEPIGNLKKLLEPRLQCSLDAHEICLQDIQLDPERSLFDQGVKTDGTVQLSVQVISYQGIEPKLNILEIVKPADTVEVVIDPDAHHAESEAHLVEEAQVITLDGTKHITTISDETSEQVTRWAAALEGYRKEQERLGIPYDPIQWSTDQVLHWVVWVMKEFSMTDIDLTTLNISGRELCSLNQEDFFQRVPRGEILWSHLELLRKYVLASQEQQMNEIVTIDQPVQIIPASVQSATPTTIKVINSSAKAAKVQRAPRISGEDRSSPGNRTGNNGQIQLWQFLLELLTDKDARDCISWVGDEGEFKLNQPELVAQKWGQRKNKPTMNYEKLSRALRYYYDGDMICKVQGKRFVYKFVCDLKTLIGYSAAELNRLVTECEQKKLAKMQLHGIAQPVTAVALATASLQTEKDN
Method in brief: as §1

ERG = molecular target: T4, ERG (Homo sapiens, UniProt P11308 1-479)
T4 sequence: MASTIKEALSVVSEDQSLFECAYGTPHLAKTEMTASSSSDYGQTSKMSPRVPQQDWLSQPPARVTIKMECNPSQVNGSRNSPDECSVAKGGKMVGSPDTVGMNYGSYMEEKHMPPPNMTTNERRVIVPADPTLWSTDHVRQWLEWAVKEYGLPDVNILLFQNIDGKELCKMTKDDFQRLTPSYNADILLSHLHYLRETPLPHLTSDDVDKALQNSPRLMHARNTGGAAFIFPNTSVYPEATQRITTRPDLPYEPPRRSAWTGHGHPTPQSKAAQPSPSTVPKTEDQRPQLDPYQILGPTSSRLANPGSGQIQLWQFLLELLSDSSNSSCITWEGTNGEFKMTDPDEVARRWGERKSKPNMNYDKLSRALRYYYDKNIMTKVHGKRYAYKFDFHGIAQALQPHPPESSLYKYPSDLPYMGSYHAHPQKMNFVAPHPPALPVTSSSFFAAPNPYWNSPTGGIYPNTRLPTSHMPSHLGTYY
Method in brief: as §1

ELF1 = ELF1 (Homo sapiens, UniProt P32519 1-619)
ELF1, sequence (P32519 whole entry): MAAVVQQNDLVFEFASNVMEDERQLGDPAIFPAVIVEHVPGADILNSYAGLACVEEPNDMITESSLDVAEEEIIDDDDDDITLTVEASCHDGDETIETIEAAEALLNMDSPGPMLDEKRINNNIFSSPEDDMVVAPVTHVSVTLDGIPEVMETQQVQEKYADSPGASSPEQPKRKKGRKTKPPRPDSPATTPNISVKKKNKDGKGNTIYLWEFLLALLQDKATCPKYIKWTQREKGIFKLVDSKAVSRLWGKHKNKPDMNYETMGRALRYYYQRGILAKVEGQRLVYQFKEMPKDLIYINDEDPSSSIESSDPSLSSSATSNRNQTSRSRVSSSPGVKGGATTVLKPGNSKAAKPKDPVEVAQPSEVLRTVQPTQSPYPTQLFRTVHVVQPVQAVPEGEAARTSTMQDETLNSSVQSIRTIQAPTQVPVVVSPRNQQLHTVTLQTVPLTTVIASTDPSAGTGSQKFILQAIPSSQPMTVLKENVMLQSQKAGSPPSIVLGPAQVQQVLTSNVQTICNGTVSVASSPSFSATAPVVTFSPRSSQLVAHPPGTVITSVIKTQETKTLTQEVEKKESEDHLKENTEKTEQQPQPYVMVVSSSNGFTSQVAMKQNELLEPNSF
Method in brief: as §1

EHF = molecular target: T5, EHF (Homo sapiens, UniProt Q9NZC4 1-300)
T5 sequence: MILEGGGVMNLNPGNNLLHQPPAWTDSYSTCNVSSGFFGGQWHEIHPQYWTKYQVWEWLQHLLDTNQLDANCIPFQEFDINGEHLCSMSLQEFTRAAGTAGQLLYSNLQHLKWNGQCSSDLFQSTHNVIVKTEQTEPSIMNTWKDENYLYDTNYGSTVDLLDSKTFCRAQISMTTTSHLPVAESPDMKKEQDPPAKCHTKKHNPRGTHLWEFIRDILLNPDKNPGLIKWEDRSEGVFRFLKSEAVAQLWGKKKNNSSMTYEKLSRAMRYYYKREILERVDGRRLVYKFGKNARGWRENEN
Method in brief: as §1

SPI1 = SPI1 (Homo sapiens, UniProt P17947 1-270)
Method in brief: as §1

SPIB = SPIB (Homo sapiens, UniProt Q01892 1-262)
SPIB, sequence (Q01892 whole entry): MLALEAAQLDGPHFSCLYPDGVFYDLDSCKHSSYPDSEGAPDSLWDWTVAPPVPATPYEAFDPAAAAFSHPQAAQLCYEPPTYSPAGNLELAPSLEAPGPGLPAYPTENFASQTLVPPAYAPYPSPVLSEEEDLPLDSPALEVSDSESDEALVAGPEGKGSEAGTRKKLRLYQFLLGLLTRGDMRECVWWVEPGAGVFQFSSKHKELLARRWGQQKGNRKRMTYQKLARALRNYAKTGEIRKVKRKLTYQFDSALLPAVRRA
Method in brief: as §1

ELK3 = molecular target: T6, ELK3 (Homo sapiens, UniProt P41970 1-407)
T6 sequence: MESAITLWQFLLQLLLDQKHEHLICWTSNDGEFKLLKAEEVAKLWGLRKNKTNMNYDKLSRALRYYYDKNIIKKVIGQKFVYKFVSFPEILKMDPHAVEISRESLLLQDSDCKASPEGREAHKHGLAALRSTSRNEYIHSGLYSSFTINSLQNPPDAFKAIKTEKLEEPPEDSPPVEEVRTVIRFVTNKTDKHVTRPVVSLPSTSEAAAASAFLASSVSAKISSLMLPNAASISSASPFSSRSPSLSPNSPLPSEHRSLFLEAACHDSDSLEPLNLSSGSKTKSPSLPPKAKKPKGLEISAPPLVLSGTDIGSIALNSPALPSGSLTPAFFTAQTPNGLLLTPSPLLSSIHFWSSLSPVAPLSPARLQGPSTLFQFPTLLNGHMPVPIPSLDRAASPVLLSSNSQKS
Method in brief: as §1

Sequence | binding signal (FLI1) | binding signal (ELK1) | binding signal (GABPA) | binding signal (ERG) | binding signal (ELF1) | binding signal (EHF) | binding signal (SPI1) | binding signal (SPIB) | binding signal (ELK3)
GTTTTT | 1.31 fold enrichment (6-mer frequency, TF over GST control) | 1.19 fold enrichment (6-mer frequency, TF over GST control) | 1.4 fold enrichment (6-mer frequency, TF over GST control) | 1.17 fold enrichment (6-mer frequency, TF over GST control) | 1.34 fold enrichment (6-mer frequency, TF over GST control) | 1.38 fold enrichment (6-mer frequency, TF over GST control) | 1.42 fold enrichment (6-mer frequency, TF over GST control) | 1.36 fold enrichment (6-mer frequency, TF over GST control) | 1.51 fold enrichment (6-mer frequency, TF over GST control)
AAACAT | 1.53 fold enrichment (6-mer frequency, TF over GST control) | 1.4 fold enrichment (6-mer frequency, TF over GST control) | 1.49 fold enrichment (6-mer frequency, TF over GST control) | 1.37 fold enrichment (6-mer frequency, TF over GST control) | 1.5 fold enrichment (6-mer frequency, TF over GST control) | 1.43 fold enrichment (6-mer frequency, TF over GST control) | 1.36 fold enrichment (6-mer frequency, TF over GST control) | 1.48 fold enrichment (6-mer frequency, TF over GST control) | 1.46 fold enrichment (6-mer frequency, TF over GST control)
GGTCTC | 2.92 fold enrichment (6-mer frequency, TF over GST control) | 2.66 fold enrichment (6-mer frequency, TF over GST control) | 2.5 fold enrichment (6-mer frequency, TF over GST control) | 2.46 fold enrichment (6-mer frequency, TF over GST control) | 2.74 fold enrichment (6-mer frequency, TF over GST control) | 2.55 fold enrichment (6-mer frequency, TF over GST control) | 2.89 fold enrichment (6-mer frequency, TF over GST control) | 2.59 fold enrichment (6-mer frequency, TF over GST control) | 2.2 fold enrichment (6-mer frequency, TF over GST control)
CCCAAT | 1.23 fold enrichment (6-mer frequency, TF over GST control) | 1.29 fold enrichment (6-mer frequency, TF over GST control) | 1.35 fold enrichment (6-mer frequency, TF over GST control) | 1.24 fold enrichment (6-mer frequency, TF over GST control) | 1.29 fold enrichment (6-mer frequency, TF over GST control) | 1.22 fold enrichment (6-mer frequency, TF over GST control) | 1.28 fold enrichment (6-mer frequency, TF over GST control) | 1.21 fold enrichment (6-mer frequency, TF over GST control) | 1.22 fold enrichment (6-mer frequency, TF over GST control)
TCCCAT | 1.36 fold enrichment (6-mer frequency, TF over GST control) | 1.37 fold enrichment (6-mer frequency, TF over GST control) | 1.51 fold enrichment (6-mer frequency, TF over GST control) | 1.45 fold enrichment (6-mer frequency, TF over GST control) | 1.44 fold enrichment (6-mer frequency, TF over GST control) | 1.43 fold enrichment (6-mer frequency, TF over GST control) | 1.28 fold enrichment (6-mer frequency, TF over GST control) | 1.48 fold enrichment (6-mer frequency, TF over GST control) | 1.47 fold enrichment (6-mer frequency, TF over GST control)
TGGCCT | 1.59 fold enrichment (6-mer frequency, TF over GST control) | 1.37 fold enrichment (6-mer frequency, TF over GST control) | 1.51 fold enrichment (6-mer frequency, TF over GST control) | 1.54 fold enrichment (6-mer frequency, TF over GST control) | 1.48 fold enrichment (6-mer frequency, TF over GST control) | 1.5 fold enrichment (6-mer frequency, TF over GST control) | 1.55 fold enrichment (6-mer frequency, TF over GST control) | 1.48 fold enrichment (6-mer frequency, TF over GST control) | 1.29 fold enrichment (6-mer frequency, TF over GST control)
TTTACT | 1.41 fold enrichment (6-mer frequency, TF over GST control) | 1.56 fold enrichment (6-mer frequency, TF over GST control) | 1.53 fold enrichment (6-mer frequency, TF over GST control) | 1.43 fold enrichment (6-mer frequency, TF over GST control) | 1.43 fold enrichment (6-mer frequency, TF over GST control) | 1.51 fold enrichment (6-mer frequency, TF over GST control) | 1.46 fold enrichment (6-mer frequency, TF over GST control) | 1.37 fold enrichment (6-mer frequency, TF over GST control) | 1.41 fold enrichment (6-mer frequency, TF over GST control)
GTAATA | 1.12 fold enrichment (6-mer frequency, TF over GST control) | 1.21 fold enrichment (6-mer frequency, TF over GST control) | 1.09 fold enrichment (6-mer frequency, TF over GST control) | 1.15 fold enrichment (6-mer frequency, TF over GST control) | 1.15 fold enrichment (6-mer frequency, TF over GST control) | 1.2 fold enrichment (6-mer frequency, TF over GST control) | 1.11 fold enrichment (6-mer frequency, TF over GST control) | 1.24 fold enrichment (6-mer frequency, TF over GST control) | 1.01 fold enrichment (6-mer frequency, TF over GST control)
